The full list was thinned out, with hits kept by preference.
IL1B secr inh – inflammasome signaling inhibition, IL-1 beta readout. THP-1 LPS/ATP IL-1B secretion, AlphaLISA, 16 h; active compounds read low. hit rate 4.7% among 360,000. activity change, % at 57.5 µM; in the data active = activity change below about -50%; inconclusive = mostly about -30% to -49%
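THP-1 cells pretreated 1 hr with compounds (up to 57.5 uM final), then stimulated with LPS (250 ng/mL final) plus ATP (1.25 mM final); secreted IL-1B measured by AlphaLISA after 16 hr, decreased signal indicating inhibition.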
12-LOX inh – inhibitors of human 12S-lipoxygenase ALOX12 | P18054 | purified 12hLO, xylenol orange hydroperoxide absorbance | Potency, µM (doses to about 108 µM), inactives show at the highest dose activity change, negative = inhibition, hits mostly inhibitors | hit rate 1.1% among 580,000 | AID 1671190; also: potency is read from the fitted curve at half-maximal effect
Target sequence (P18054 whole entry, looked up): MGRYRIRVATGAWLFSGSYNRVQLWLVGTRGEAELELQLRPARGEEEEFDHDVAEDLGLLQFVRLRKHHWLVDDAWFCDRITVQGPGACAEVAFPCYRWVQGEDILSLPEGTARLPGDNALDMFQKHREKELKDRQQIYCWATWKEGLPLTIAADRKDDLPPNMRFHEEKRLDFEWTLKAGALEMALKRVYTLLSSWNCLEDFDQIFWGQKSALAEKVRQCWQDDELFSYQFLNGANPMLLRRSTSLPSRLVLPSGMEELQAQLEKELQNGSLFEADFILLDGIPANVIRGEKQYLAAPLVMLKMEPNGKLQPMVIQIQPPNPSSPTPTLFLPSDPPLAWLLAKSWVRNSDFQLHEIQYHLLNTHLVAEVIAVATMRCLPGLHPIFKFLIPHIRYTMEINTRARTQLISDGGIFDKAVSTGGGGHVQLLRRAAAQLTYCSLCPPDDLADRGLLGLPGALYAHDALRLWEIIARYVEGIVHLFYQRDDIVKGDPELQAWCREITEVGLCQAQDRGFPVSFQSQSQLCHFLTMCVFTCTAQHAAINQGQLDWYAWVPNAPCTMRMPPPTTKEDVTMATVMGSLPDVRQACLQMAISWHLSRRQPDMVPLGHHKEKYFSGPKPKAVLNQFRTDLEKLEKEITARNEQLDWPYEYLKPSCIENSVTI
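Purified human 12hLO (150 nM final) in 25 mM Hepes, 0.01% Triton X-100, pH 7.0 was preincubated 15 min at room temperature with compound. Then 40 uM arachidonic acid was added, 30 min. Hydroperoxide was read by Fe-XO absorbance ratio 573/405 nm.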
HT1080 IDH1KD tx – HT-1080 IDH1 knockdown cell toxicity (counter line). AID 686971. Potency, µM (top dose mostly 46.1 µM), for inactives: at the highest dose activity, negative = toxicity, actives largely listed as cytotoxic. hit rate 2% among 360,000. HT-1080 IDH1 knockdown viability, ATP luminescence, 48 h;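 also: potency is read from the fitted curve at half-maximal effect; 0% = DMSO wells and -100% = cell-free medium wells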
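CellTiter-Glo luminescence after 48 h compound exposure at 37 degrees C of IDH1-knockdown HT-1080 cells in 5% FBS RPMI. %Activity scaled between DMSO wells and cell-free media wells, with curves fitted and assigned curve classes.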
TDP1 cell CPT – growth inhibition of DT40 Tdp1-/-;hTDP1 cells with camptothecin (screen for TDP1 inhibitors). chicken DT40 Tdp1-/-;hTDP1 cells + 20 nM CPT, ATP luminescence, 48 h. Potency, µM (doses to about 46.2 µM), inactives show at the top dose activity change, negative = growth inhibition, actives largely listed as inhibitors. hit rate 12% among 420,000. AID 686979; also: potency is read from the fitted curve at half-maximal effect; nearly all actives have a fitted effect of over 55% in size
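Cell growth measured by CellTiter-Glo luminescence after a minimum 48 h, 37 C compound exposure with 20 nM CPT in Tdp1-knockout DT40 cells stably expressing hTDP1, seeded 400/well; qHTS titration format.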
TDP1 cell noCPT – qHTS for Inhibitors of human tyrosyl-DNA phosphodiesterase 1 (TDP1): qHTS in cells in absence of CPT | DT40 Tdp1-/- hTDP1 cells, no CPT, ATP luminescence, 48 h | Potency, µM (series often up to 46.2 µM), without a hit: top-dose activity change, negative = growth inhibition, usual class: inhibitors | hit rate 15% among 420,000 | AID 686978, 2013; also: potency is read from the fitted curve at half-maximal effect; nearly all actives have a fitted effect of over 55% in size
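Stably hTDP1-transfected Tdp1-null chicken DT40 cells were treated with library compounds minus camptothecin and grown for at least 48 hr at 37 °C, after which cellular ATP was quantified by luminescence.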
HT1080-NT tox – kills 2HG-producing HT-1080-NT fibrosarcoma cells; HT-1080-NT fibrosarcoma viability, CellTiter-Glo ATP luminescence, 48 h; Potency, µM (highest dose often 46.1 µM), for the others: at the top dose activity, negative = less viability, actives largely listed as cytotoxic; hit rate 1.6% among 360,000; AID 686970;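 also: NT is the 2HG producing partner of a matched IDH1 knockdown line; potency is read from the fitted curve at half-maximal effect; 0% = DMSO-treated cells and -100% = media-only wells without cells; nearly all actives have a fitted effect of over 55% in size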
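Viability of the 2HG-overproducing fibrosarcoma line after 48 hours of compound exposure at 37 degrees C was determined by luminescence with CellTiter-Glo, and concentration-effect curves were then fitted and categorized.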
An asterisk follows results filed as active; u = inconclusive; x = no result shown; [ ] = another dose, or the depositor's remark. Unless noted, calls follow the shape of the dose curve; as a rule, active = well fitted curve in the direction sought with a large enough effect; inconclusive = small, poorly fitted or top-dose-only effect, or another doubt; inactive = no such curve, though single readings can be large; an effect the other way counts as inactive or inconclusive. Unless noted, % is scaled to controls: 0 for no effect and ±100 for the full control effect.

SMILES	IL1B secr inh	12-LOX inh	HT1080 IDH1KD tx	TDP1 cell CPT	TDP1 cell noCPT	HT1080-NT tox
CC(=O)Nc1sc(C)c(C)c1C(=O)Nc1ccc(C)cc1	38	21%	15%	-1%	-19%	7%
COc1ccc(-c2noc(COc3ccccc3OC)n2)cc1OC	-29	19%	-4%	16µM*	u	1%
Cc1c(C(=O)Nc2cccc(-c3nc4ccccc4s3)c2)oc2ccccc12	x	-25%	x	16µM*	18µM*	x
COc1ccc(O)c(/C=C2/SC(=S)N(Cc3ccccc3)C2=O)c1	5	0%	1%	u	21µM*	0%
CCNC(=O)/C(C#N)=C/c1c(N2CCOCC2)nc2ccccn2c1=O	-19	-12%	1%	-13%	-23%	-8%
CC(=C/c1ccccc1)/C=N/NC(=O)c1nnn(-c2nonc2N)c1CN1CCC(C)CC1	-11	12%	-2%	u	18µM*	0%
Cc1cc(C)n(-c2nc3ccccc3nc2NCc2ccc(F)cc2)n1	x	13%	x	x	x	x
O=C(C1CCCN(S(=O)(=O)c2cccs2)C1)N1CCN(c2ccccc2F)CC1 (centres undefined)	x	0%	x	23µM*	15µM*	x
CCCCOCCCNC(=O)C[C@@H]1C[C@@]2(C(=O)OCC)CCC=C2N(Cc2ccccc2)C1=O	-4	9%	17%	u	u	13%
COc1cc(O)c2c(c1)/C=C/CCC/C(=N\O)CCC[C@H](C)OC2=O	x	-53%	x	x	x	x
CCOC(=O)Nc1ccc(NS(=O)(=O)c2cc(F)ccc2F)cc1	x	8%	x	x	x	x
CCOc1ccccc1C1CC(=O)Nc2cc3c(cc21)OCCO3 (centres undefined)	7	-14%	4.1µM*	1µM*	0.52µM*	u
Cc1ccc(/C=N/NS(=O)(=O)c2ccc(C)c([N+](=O)[O-])c2)o1	x	-17%	x	x	x	x
CN(C)CCCN(C(=O)c1ccco1)c1nc2ccc(F)cc2s1	-8	0%	-6%	-19%	u	-10%
COc1ccccc1CN1C(=O)CN(C2CCCCCC2)C(=O)C1c1ccc(C)cc1 (centres undefined)	x	-28%	x	16µM*	21µM*	x
CC(C)(O)C#Cc1ccc(C(=O)NCc2ccccc2)cc1	x	-24%	x	x	x	x
O=C(CSc1ncnc2c1cnn2-c1cccc(Cl)c1)NCC1CCCO1 (centres undefined)	-17	u	21%	u	15µM*	9%
CCCN1CCC(=O)N([C@H](CSc2ccc(C)cc2)CC(C)C)CC1	-19	2%	-2%	21µM*	16µM*	10%
COc1cc(-c2nc3sccn3c2Nc2c(C)cccc2C)ccc1O	x	-1%	x	u	u	x
O=C(CCc1cccs1)Nc1ccc(N2CCOCC2)cn1	x	-34%	x	x	x	x
Cn1c(NC(=O)c2cccs2)c(-c2cccs2)c(=O)c2ccccc21	12	u	-6%	23µM*	-27%	-10%
CC1(C)CC2(C)OC(=N)C1(C#N)C2(C#N)C#N (centres undefined)	-101*	3%	u	u	15µM*	u
COc1cc(OC)cc(-c2c(C#Cc3ccsc3)c3cc(-c4ccc(OC)c(OC)c4)ccc3n2C)c1	24	u	0%	-9%	-15%	0%
CN(CC(=O)Nc1ccc(Cl)c(C(F)(F)F)c1)C(=O)c1ccc(OCC2CCCO2)cc1 (centres undefined)	-22	-12%	u	18µM*	16µM*	-15%
CN1/C(=C\C(=O)Nc2ccc(Br)cc2)C(C)(C)c2ccccc21	-2	u	-1%	u	-9%	-3%
COCc1cc(/C=N\NC(=O)COc2ccc(Cl)cc2)ccc1OC	1	-10%	19%	2%	u	30%
COc1cc(/C=N/NC(=O)NC23CC4CC(CC(C4)C2)C3)ccc1O	u	u	u	-24%	u	26µM*
CCOC(=O)CC1(C)N(S(=O)(=O)c2ccc(C)cc2)c2ccccc2N1S(=O)(=O)c1ccc(C)cc1	2	11%	20%	u	15µM*	19%
Cc1ccc(NC(=O)N2CC(c3nnc(-c4ccncc4)o3)C3(CCOCC3)C2)cc1 (centres undefined)	x	19%	x	x	x	x
Cc1nc(C)c(C(=O)N2[C@@H]3CC[C@H]2CC(NC(=O)c2ccncc2)C3)s1 (some centres undefined)	x	19%	x	x	x	x

High-throughput results (PubChem BioAssay)
